# Over roughly 110,000 compounds, “z-score” has its median near -0.1; the highest 2% begin near 2. This excerpt belongs to a sample that is enriched for the highest values. Activity calls are given as the source filed them.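 Rule for the calls: active = z-score in the third read window above 3 or below -3; inactive = the rest.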
# Biological target: Metabotropic glutamate receptor 8 (Rattus norvegicus) (UniProt P70579)
# Assay: rat mGluR8 modulators via GIRK flux, primary screen, cell-based, thallium flux, HTS (AID 488969)
# Details: HEK293 rat mGluR8, GIRK (G protein-gated inwardly rectifying potassium channel) thallium flux, FluoZin2; at 10 µM; stronger effect = higher value; submaximal glutamate (EC20) added with thallium
# Sequence of Metabotropic glutamate receptor 8 (Rattus norvegicus) (P70579 whole entry, looked up): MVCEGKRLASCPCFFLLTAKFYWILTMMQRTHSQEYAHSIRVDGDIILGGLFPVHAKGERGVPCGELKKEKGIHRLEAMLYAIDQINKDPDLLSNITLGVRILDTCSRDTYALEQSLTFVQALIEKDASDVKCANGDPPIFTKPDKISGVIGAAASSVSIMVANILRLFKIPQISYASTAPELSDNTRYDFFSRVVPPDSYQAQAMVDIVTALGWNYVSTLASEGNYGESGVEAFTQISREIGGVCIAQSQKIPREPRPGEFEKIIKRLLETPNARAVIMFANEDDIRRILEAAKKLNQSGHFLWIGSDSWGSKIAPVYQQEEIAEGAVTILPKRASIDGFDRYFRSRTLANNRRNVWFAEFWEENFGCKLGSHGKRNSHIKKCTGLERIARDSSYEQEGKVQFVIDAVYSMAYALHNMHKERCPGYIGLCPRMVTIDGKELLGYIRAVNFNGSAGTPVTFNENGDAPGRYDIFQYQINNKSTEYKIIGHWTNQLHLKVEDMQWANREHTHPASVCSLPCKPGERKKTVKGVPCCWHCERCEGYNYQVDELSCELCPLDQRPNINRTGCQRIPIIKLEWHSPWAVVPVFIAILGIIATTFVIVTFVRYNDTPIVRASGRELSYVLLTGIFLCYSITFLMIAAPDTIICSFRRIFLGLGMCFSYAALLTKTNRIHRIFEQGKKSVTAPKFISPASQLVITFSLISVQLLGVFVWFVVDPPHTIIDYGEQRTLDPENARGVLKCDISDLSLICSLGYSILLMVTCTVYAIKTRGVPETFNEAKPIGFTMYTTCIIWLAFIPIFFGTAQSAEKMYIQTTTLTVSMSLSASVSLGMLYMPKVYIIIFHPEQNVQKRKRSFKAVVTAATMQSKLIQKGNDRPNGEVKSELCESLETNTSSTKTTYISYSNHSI
row,Compound,z-score
1,O=C(Nc1ccccc1)Nc1nnc(-c2ccccc2)o1,-0.193
2,Cc1ccc(-c2cc(N)n(Cc3ccc(Cl)cc3)n2)cc1,-0.532
3,CCOC(=O)c1cc(-c2ccccc2)sc1NC(=O)c1ccc(OC)cc1,-0.199
4,COCCn1c(CN(C)Cc2ccccc2)nc2c1c(=O)n(C)c(=O)n2C,-0.377
5,Cn1c(=O)n(C)c2cc(S(=O)(=O)N3CCOCC3)ccc21,-0.185
6,Cc1cccc(C)c1-n1c(SCC(=O)N2CC(=O)Nc3ccccc32)nc2ccccc2c1=O,-0.109
7,Cc1ccc(C2=[N+]([O-])C3(CCCCC3=O)N(O)C2(C)C)cc1 (stereo not drawn),0.0871
8,Cc1onc(-c2ccccc2)c1C(=O)NNC(=S)NC(=O)c1ccc(Cl)cc1Cl,0.272
9,CCCCNC(=O)Nc1ccccc1C(=O)NCc1ccco1,0.486
10,Oc1ccccc1C1=Nc2ccccc2N=C(c2cccs2)C1,0.0299
11,COc1ccc(-c2cc(-c3ccc(F)cc3)nc(N3CCN(C)CC3)n2)cc1,0.083
12,Cc1ccsc1/C=C1/SC(N2CC(C)OC(C)C2)=NC1=O (stereo not drawn),-0.238
13,C[C@H](NC(=O)c1ccccc1Cl)C(=O)OCC(=O)N1CC2(C)CC1CC(C)(C)C2 (stereo partly drawn),0.00588
14,CCNC(=S)N/N=C1\CCCCc2ccccc21,1.57
15,COCCn1c(=S)[nH]c2cc(C(=O)N3CCN(c4ccc(F)cc4)CC3)ccc2c1=O,4.3 (active)
16,CCOC(=O)c1c(C)nc2sc(C(N)=O)c(N)c2c1-c1ccccc1,-1.25
17,CCOC(=O)CC1C(=O)NCCN1Cc1cccc(OC)c1 (stereo not drawn),-0.139
18,CN(C)S(=O)(=O)c1ccc(C(=O)Nc2nnc(-c3ccc4c(c3)CCCC4)o2)cc1,5.8 (active)
19,CC(C)n1c(=O)[nH]c2ccccc21,1.11
20,Cc1nn(-c2ccc3nnc(Br)n3n2)c(C)c1Br,-0.48
21,NNc1nc2c(F)cc(F)cc2s1,-0.193
22,CCC1CCCCN1S(=O)(=O)c1ccc(S(=O)(=O)N(Cc2ccccn2)CC2CCCO2)cc1 (stereo not drawn),-0.251
23,CCN(CC)S(=O)(=O)c1ccc(C(=O)NCc2ccc3c(c2)cc(C)n3C)cc1,-0.388

row,Compound,z-score
1,COC(=O)C1CCN(S(C)(=O)=O)CC1,-0.211
2,CCOc1ccccc1Nc1nc(-c2sc(NC(=O)c3ccc([N+](=O)[O-])cc3)nc2C)cs1,0.209
3,O=c1c2ccccc2[nH]c(=S)n1CCN1CCN(Cc2ccccc2)CC1,7.91 (active)
4,Cc1cc(C(=O)CSc2nnc(-c3cccnc3)n2-c2ccccc2)c(C)n1CC1CCCO1 (stereo not drawn),-0.185
5,COC(=O)CSc1n[nH]c(-c2ccncc2)n1,0.0349
6,COc1cccc(C2C3=C(CC(C)(C)CC3=O)Nc3cc4c(cc32)OCO4)c1 (stereo not drawn),2.12
7,Cc1ccc(CNC(=O)C(=O)NCCC2=CCCCC2)cc1,-0.102
8,CCCOC(=O)c1ccc(NS(=O)(=O)c2cccs2)cc1,0.0163
9,Cn1c(CNc2ccc(Cl)cc2)nnc1SCCN1CCCCC1,0.273
10,CC(C)(C)C1CCc2c(C(=O)N/N=C/c3cccs3)csc2C1 (stereo not drawn),3.34 (active)
11,COc1ccc(Cc2nnc(SCc3c(C)noc3C)n2C2CCCCC2)cc1OC,0.045
12,COC(=O)CC(NC(=O)c1ccc(C)cc1)c1ccccc1 (stereo not drawn),-0.129
13,COC(=O)Nc1nnc(Cc2ccc(Cl)cc2)s1,2.4
14,COc1ccc(C(=O)NN(c2ccccc2)c2ccccc2)cc1,-0.0602
15,Cc1ccc(N2C(=O)CCSC23C(=O)Nc2ccccc23)cc1 (stereo not drawn),-0.0429
16,Cc1nn2c(NCCCN(C)C)c3c(nc2c1-c1ccccc1)CCC3,3.36 (active)
17,COc1ccc(C(C#N)N2N=C(c3ccccc3)CC2c2ccccc2)cc1OC (stereo not drawn),0.0225
18,COn1c(=O)c(-c2cccs2)[n+]([O-])c2ccccc21,1.16
19,N#Cc1c(-c2ccncc2)c2c([nH]c1=S)CCCC2,-0.164
20,Cc1ccc(-n2cc[nH]c2=S)cc1C,1.42
21,O=C(CCl)Nc1ccccc1Sc1ccccc1,-0.216
22,O=C(C1CCC(=O)N1Cc1ccccc1Cl)N1CCN(c2cccc(Cl)c2)CC1 (stereo not drawn),-0.174
23,O=C(COC(=O)c1cccs1)c1ccc2c(c1)OCCO2,-0.579

row,Compound,z-score
1,Cc1ccc(C(=O)N/N=C(/CC(=O)c2cccs2)C(F)(F)F)cc1,7.05 (active)
2,CCn1c(SCc2nc(-c3ccccc3)no2)nc2ccccc21,3.16 (active)
3,CCC(=O)N(Cc1cc2ccc(C)cc2n2nnnc12)C1CCCCC1,-0.401
4,Cc1ccccc1NC(=O)NCC1CCCO1 (stereo not drawn),0.73
5,COCCN(C(=O)Cc1cccs1)C(C(=O)NCc1ccc(OC)cc1)c1ccccc1 (stereo not drawn),3.95 (active)
6,C=CCn1c(-c2csc3c2CCC(C)C3)n[nH]c1=S (stereo not drawn),0.494
7,O=C1C2CCCN2C(c2cccc(Br)c2)N1c1ccc(F)cc1 (stereo not drawn),-0.401
8,COC(=O)c1cccc(CSc2nnc(C)s2)c1,-0.565
9,CC1(C)CC2CC(C)(CN2C(=S)NC(=O)c2ccccc2Cl)C1 (stereo not drawn),8.8 (active)
10,O=C(N/N=C\c1cc(Br)c(Br)o1)c1cncc(Br)c1,9.73 (active)
11,Cc1ccc(NC(=O)COC(=O)c2ccc3c(c2)OCO3)cc1S(=O)(=O)N1CCCCC1,-0.401
12,COCC(C)NC(=O)c1ccccc1OC(C)=O (stereo not drawn),-0.44
13,CCNCCNC(=O)c1c(O)c2ccccc2n(CC)c1=O,-0.289
14,C/C(=N\NC(=O)c1ccccc1)c1ccc2c(c1)OCO2,-0.195
15,O=C(CN1C(=O)NC2(CCCC2)C1=O)N1CCN(C(=O)c2ccco2)CC1,-1.15
16,O=C(O)c1ccc(NS(=O)(=O)c2cc(Cl)ccc2Cl)cc1,-0.151
17,N#C/C(=C\c1cccs1)C(=O)NCc1cccnc1,-0.112
18,CC(=O)c1cccc(NC(=O)CSc2nnc(-c3cccnc3)o2)c1,0.059
19,Cc1cc(C)c2nc(SCC(=O)NCCN3C(=O)CSC3=O)cc(C)c2c1,-0.238
20,CC(C)Oc1ccc(C2CC(=O)N(c3ccccc3)C2=O)cc1 (stereo not drawn),2.33
21,C=CCOC(=O)C1=C(C)NC(SCC)=C(C#N)C1c1ccc(Cl)cc1 (stereo not drawn),0.285
22,O=S(=O)(N/N=C/c1cn(Cc2ccccc2)c2ccccc12)c1ccccc1,-0.216
23,COc1ccc(CN(C(=O)c2ccco2)c2ccc(Br)cc2)cc1OC,-0.544

row,Compound,z-score
1,CCCCn1nnnc1NCc1cccs1,-1.89
2,CCN=c1scc(C)n1/N=C/c1ccc(O)c(O)c1O,-0.528
3,CCCCn1c(CN(C)Cc2ccccc2)nc2c1c(=O)n(C)c(=O)n2C,0.165
4,CC(=O)N1CCN(CC(O)COc2ccc(OCc3ccccc3)cc2)CC1 (stereo not drawn),0.0259
5,S=c1[nH]nc(-c2ccccn2)n1/N=C/c1cccs1,-0.126
6,CN(C)S(=O)(=O)c1cccc(NC(=S)N/N=C/C(c2ccccc2)c2ccccc2)c1,0.384
7,COC(=O)c1[nH]c2ccccc2c1NC(=O)/C=C/c1ccc2c(c1)OCO2,0.563
8,CCC(C)(C(=O)NC1CCCCC1)N(C(=O)C1CCC(=O)N1)c1ccccc1 (stereo not drawn),0.963
9,O=C(Nc1ccc(F)c(F)c1)NC1CCCCC1,3.01 (active)
10,O=C1NC(=O)C2(COC(c3ccccc3Cl)OC2)S1 (stereo not drawn),-0.116
11,CCOC(=O)CN1NC2(CCC(C(C)(C)C)CC2)NC1=S (stereo not drawn),2.66
12,Cc1ccc(N2CC(C(=O)Nc3ccncc3)CC2=O)cc1 (stereo not drawn),-0.196
13,Cc1ccc(-n2nnnc2SCC(=O)c2ccc3c(c2)NC(=O)CO3)c(C)c1,-0.0959
14,Clc1cccc2sc(N3CCOCC3)nc12,0.0232
15,CCOC(=O)c1c(NC(=S)Nc2ccccc2)sc2c1CCN(CCc1ccccc1)C2,0.012
16,Cc1cc(NC(c2cccnc2)c2ccc3cccnc3c2O)no1 (stereo not drawn),-0.344
17,Cc1ccc(S(=O)(=O)c2nc(S(C)(=O)=O)sc2N(C)C)cc1,0.113
18,CCC(=O)NCCCCNC(=O)CC,0.217
19,COc1cc(NC(=O)C(=O)NNC(=O)C2CCCCC2)c(OC)cc1Cl,3.98 (active)
20,CCc1nc2cc(Cl)c(Cl)cc2[nH]1,2
21,CCCC(=O)N=C1SC2CS(=O)(=O)CC2N1c1ccc(-c2nc3ccc(C)cc3s2)cc1 (stereo not drawn),-0.238
22,COc1ccc(Cc2c[nH]c(=O)[nH]c2=O)cc1,-0.218
23,CCOC(=O)c1ccc(S(=O)(=O)NCC(c2ccc(N(C)C)cc2)c2c[nH]c3ccccc23)cc1 (stereo not drawn),0.201

row,Compound,z-score
1,CN=c1scc(C)n1/N=C/c1ccc(O)cc1O,0.0453
2,COc1ccccc1NC(=O)c1cc(C(=O)Nc2ccccc2OC)cc(N2C(=O)CCC2=O)c1,4.66 (active)
3,O=C(Nc1ccccc1N1CCOCC1)C1CCN(S(=O)(=O)c2cccc(C(F)(F)F)c2)CC1,-0.294
4,O=C(N/N=C1\CCCc2ccccc21)c1ccc([N+](=O)[O-])cc1,1.47
5,O=C(CCC(=O)OCC(=O)c1ccc(Cl)cc1Cl)Nc1cccc2cccnc12,0.0344
6,CCCCN(CCCC)C(=O)c1ccccc1NC(=O)CN1C(=O)c2ccccc2C1=O,-0.366
7,S=c1[nH]nc(-c2ccc3ccccc3n2)n1-c1ccccc1,0.119
8,CCCc1cc(-c2nc(-c3ccc(Br)cc3)cs2)ccn1,0.0465
9,CCOc1ccc(/C=C/C(=O)Nc2ccc(N3CCOCC3)cc2)cc1,-0.494
10,O=C(NC(=S)Nc1ccc2[nH]ncc2c1)c1ccccc1,-0.139
11,O=C(c1ccc(Cl)c([N+](=O)[O-])c1)N(Cc1ccccc1)C1CCS(=O)(=O)C1 (stereo not drawn),2
12,Cc1nnc2n(Cc3ccccc3)c(=O)c3c4c(sc3n12)COC(C)(C)C4,0.198
13,COc1ccc(NC(=O)CSc2nnc(Cc3cccn3C)n2-c2ccc(C)cc2)cc1OC,2.03
14,Cc1ccc(-c2cnc(SCC(=O)N3CCCc4ccccc43)n2C)cc1,-0.31
15,O=C(NCc1ccc(F)cc1)c1cnc2n(c1=O)CCS2,2.18
16,COc1ccc2nc(NC(=O)CSc3nnc(N)s3)sc2c1,0.075
17,CC(C)=CC(=O)Nc1nnc(C)s1,0.00638
18,O=C(Nc1nnc(-c2ccccc2)o1)c1cccc(N2C(=O)CCC2=O)c1,-0.326
19,COc1cc(CCN2C(=O)c3cccc4cccc(c34)C2=O)c(S(=O)(=O)NCCCO)cc1OC,0.452
20,Cc1cccc(-n2c(-c3csc4ccccc34)n[nH]c2=S)c1,2.62
21,Cc1ccc(NC(=S)NNc2ncc(C(F)(F)F)cc2Cl)cc1,2.19
